Results as given in PubChem BioAssay (NCATS).
“And” between values parts separate entries of the source, which are not always exact repeats. Equal values may be shown once. Inconclusive results are not listed. Entries that show only a call come without a potency. The source made the active and inactive calls. Calls come from the whole dose curve; as a rule, active = well fitted cell-killing curve with a large enough effect; inconclusive = small, poorly fitted or top-dose-only effect; inactive = flat fitted curve, though single readings scatter.

Assay: Cell Viability - LYMP2-009 (AID 968);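 note: cells exposed to compound for 24 h at 37 °C; nearly all actives have a fitted effect of over 55% in size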
Settings: LYMP2-009 lymphoblastoid cell viability; series mostly up to 92.2 µM
Potency is the fitted concentration of half-maximal effect.

SMILES | Potency
O=C(O)C(Cl)(Cl)Cl | inactive
C[C@H]1CC[C@@H]2[C@@H](C)[C@H]3[C@H](C[C@H]4[C@@H]5CC=C6CC(O[C@@H]7O[C@H](CO)[C@H](O)[C@H](O[C@@H]8O[C@H](CO)[C@@H](O)[C@H](O)[C@H]8O)[C@H]7O[C@H]7O[C@@H](C)[C@H](O)[C@@H](O)[C@H]7O)CC[C@]6(C)[C@H]5CC[C@]34C)N2C1 (some centres undefined) | 39.8 µM (active)
O=C1CCO1 | inactive
O=C1C=CC(=O)C=C1 | 50.1 µM (active)
COC1=CC(=O)O[C@@H](/C=C/c2ccccc2)C1 | inactive
COc1ccc2c(c1OC)C(=O)OC2C1c2cc3c(cc2CCN1C)OCO3 (centres undefined) | inactive
O=[N+]([O-])c1ccc(F)c([N+](=O)[O-])c1 | inactive
[Cl-].[Cl-].[Hg+2] | 10 µM (active)
CC(C)Nc1ccc(Nc2ccccc2)cc1 | 31.6 µM (active)
O=C1C2CC=CCC2C(=O)N1SC(Cl)(Cl)Cl (centres undefined) | 6.31 µM (active) and 5.01 µM (active)
C[C@]12CCC(=O)C[C@@H]1CC[C@@H]1[C@@H]2CC[C@]2(C)[C@@H](O)CC[C@@H]12 | inactive
C=CCN=C=S | inactive
[O]=[Cr](=[O])([OH])[O][Cr](=[O])(=[O])[OH] | 10 µM (active) and 6.31 µM (active)
[O]=[Cd] | inactive
O=C/C=C/c1ccccc1 | inactive
Oc1cc(Cl)c(Cl)cc1Cl | inactive
S=C=S | inactive
CCOC(=O)c1ccccc1C(=O)OCC | inactive
CCCCCCCCOC(=O)c1ccccc1C(=O)OCCCCCCCC | inactive
CC(C)(C)c1cc(O)ccc1O | 50.1 µM (active)
O=[N+]([O-])c1ccccc1 | inactive
Clc1ccccc1Cl | inactive
ClC=C(Cl)Cl | inactive
ClC(Cl)(Cl)Cl | inactive
C[C@H]1CCC[C@H](O)CCCCCc2cc(O)cc(O)c2C(=O)O1 | inactive
O=CC=O | inactive
CCCCCl | inactive
O=Cc1ccco1 | inactive
NNC(N)=O | inactive
CC(C)CCON=O | inactive

Assay: Cell Viability - LYMP2-011 (AID 969);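 note: cells exposed to compound for 24 hours; nearly all actives have a fitted effect of over 60% in size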
Settings: LYMP2-011 lymphoblastoid cells viability; series mostly up to 92.2 µM
Procedure, shortened: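 Cells seeded at 2500 per well rest 5 hr before compound addition, then incubate 24 hr at 37 C. CellTiter-Glo reagent is added for 30 min at room temperature before luminescence detection.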

SMILES | Potency
O=C(O)C(Cl)(Cl)Cl | inactive
C[C@H]1CC[C@@H]2[C@@H](C)[C@H]3[C@H](C[C@H]4[C@@H]5CC=C6CC(O[C@@H]7O[C@H](CO)[C@H](O)[C@H](O[C@@H]8O[C@H](CO)[C@@H](O)[C@H](O)[C@H]8O)[C@H]7O[C@H]7O[C@@H](C)[C@H](O)[C@@H](O)[C@H]7O)CC[C@]6(C)[C@H]5CC[C@]34C)N2C1 (some centres undefined) | 39.8 µM (active)
O=C1CCO1 | inactive
O=C1C=CC(=O)C=C1 | 50.1 µM (active)
COC1=CC(=O)O[C@@H](/C=C/c2ccccc2)C1 | inactive
COc1ccc2c(c1OC)C(=O)OC2C1c2cc3c(cc2CCN1C)OCO3 (centres undefined) | inactive
[Cl-].[Cl-].[Hg+2] | 12.6 µM (active)
CC(C)Nc1ccc(Nc2ccccc2)cc1 | 31.6 µM (active)
O=C1C2CC=CCC2C(=O)N1SC(Cl)(Cl)Cl (centres undefined) | 6.31 µM (active)
C[C@]12CCC(=O)C[C@@H]1CC[C@@H]1[C@@H]2CC[C@]2(C)[C@@H](O)CC[C@@H]12 | inactive
C=CCN=C=S | inactive
[O]=[Cr](=[O])([OH])[O][Cr](=[O])(=[O])[OH] | 10 µM (active) and 12.6 µM (active) and 7.94 µM (active)
[O]=[Cd] | inactive
O=C/C=C/c1ccccc1 | inactive
Oc1cc(Cl)c(Cl)cc1Cl | inactive
S=C=S | inactive
ClCC1CO1 (centres undefined) | inactive
CCOC(=O)c1ccccc1C(=O)OCC | inactive
CCCCCCCCOC(=O)c1ccccc1C(=O)OCCCCCCCC | inactive
O=[N+]([O-])c1ccccc1 | inactive
Clc1ccccc1Cl | inactive
ClC=C(Cl)Cl | inactive
ClC(Cl)(Cl)Cl | inactive
C[C@H]1CCC[C@H](O)CCCCCc2cc(O)cc(O)c2C(=O)O1 | inactive
O=CC=O | inactive
CCCCCl | inactive
O=Cc1ccco1 | inactive
NNC(N)=O | inactive
CC(C)CCON=O | inactive

Assay: Cell Viability - LYMP2-013 (AID 970);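 note: cells exposed to compound for 24 h at 37 °C; nearly all actives have a fitted effect of over 55% in size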
Settings: LYMP2-013 lymphoblastoid cells viability; series mostly up to 92.2 µM
Procedure, shortened: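 In complete culture medium, human lymphoblastoid cells were dosed for 24 hr at 37 C, with tetraoctylammonium bromide (6.4pM to 92 uM) as positive control. Viability reflects luciferase-based ATP signal; AC50 derived from concentration-response curves.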

SMILES | Potency
O=C(O)C(Cl)(Cl)Cl | inactive
C[C@H]1CC[C@@H]2[C@@H](C)[C@H]3[C@H](C[C@H]4[C@@H]5CC=C6CC(O[C@@H]7O[C@H](CO)[C@H](O)[C@H](O[C@@H]8O[C@H](CO)[C@@H](O)[C@H](O)[C@H]8O)[C@H]7O[C@H]7O[C@@H](C)[C@H](O)[C@@H](O)[C@H]7O)CC[C@]6(C)[C@H]5CC[C@]34C)N2C1 (some centres undefined) | 39.8 µM (active)
O=C1CCO1 | inactive
O=C1C=CC(=O)C=C1 | 39.8 µM (active)
COC1=CC(=O)O[C@@H](/C=C/c2ccccc2)C1 | inactive
COc1ccc2c(c1OC)C(=O)OC2C1c2cc3c(cc2CCN1C)OCO3 (centres undefined) | inactive
[Cl-].[Cl-].[Hg+2] | 5.01 µM (active)
CC(C)Nc1ccc(Nc2ccccc2)cc1 | 31.6 µM (active)
O=C1C2CC=CCC2C(=O)N1SC(Cl)(Cl)Cl (centres undefined) | 5.01 µM (active) and 6.31 µM (active)
C[C@]12CCC(=O)C[C@@H]1CC[C@@H]1[C@@H]2CC[C@]2(C)[C@@H](O)CC[C@@H]12 | inactive
C=CCN=C=S | inactive
[O]=[Cr](=[O])([OH])[O][Cr](=[O])(=[O])[OH] | 15.8 µM (active) and 10 µM (active)
[O]=[Cd] | inactive
O=C/C=C/c1ccccc1 | inactive
Oc1cc(Cl)c(Cl)cc1Cl | inactive
S=C=S | inactive
ClCC1CO1 (centres undefined) | inactive
CCOC(=O)c1ccccc1C(=O)OCC | inactive
CCCCCCCCOC(=O)c1ccccc1C(=O)OCCCCCCCC | inactive
CC(C)(C)c1cc(O)ccc1O | 50.1 µM (active)
O=[N+]([O-])c1ccccc1 | inactive
Clc1ccccc1Cl | inactive
ClC=C(Cl)Cl | inactive
ClC(Cl)(Cl)Cl | inactive
C[C@H]1CCC[C@H](O)CCCCCc2cc(O)cc(O)c2C(=O)O1 | inactive
O=CC=O | inactive
CCCCCl | inactive
O=Cc1ccco1 | inactive
NNC(N)=O | inactive
CC(C)CCON=O | inactive
